The text below walks through data of article PMC4336329 (PLoS ONE, 2015).

The campaign covered roughly 310,000 compounds. About 14,000 (4.5%) showed an effect of 50% or more. Effects have a minus sign here. For the sample, strong results were picked, then their nearest neighbours and some compounds at random.
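Note: peak tail current of the secondary pulse compared with the same well before compound.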

The target of this experiment is human ether-à-go-go-related gene (hERG) potassium channel (human, UniProt Q12809). Briefly: primary screen, population patch clamp on CHO cells stably expressing hERG; higher = less effect of the substance.
Chain of human ether-à-go-go-related gene (hERG) potassium channel (Q12809 whole entry, looked up): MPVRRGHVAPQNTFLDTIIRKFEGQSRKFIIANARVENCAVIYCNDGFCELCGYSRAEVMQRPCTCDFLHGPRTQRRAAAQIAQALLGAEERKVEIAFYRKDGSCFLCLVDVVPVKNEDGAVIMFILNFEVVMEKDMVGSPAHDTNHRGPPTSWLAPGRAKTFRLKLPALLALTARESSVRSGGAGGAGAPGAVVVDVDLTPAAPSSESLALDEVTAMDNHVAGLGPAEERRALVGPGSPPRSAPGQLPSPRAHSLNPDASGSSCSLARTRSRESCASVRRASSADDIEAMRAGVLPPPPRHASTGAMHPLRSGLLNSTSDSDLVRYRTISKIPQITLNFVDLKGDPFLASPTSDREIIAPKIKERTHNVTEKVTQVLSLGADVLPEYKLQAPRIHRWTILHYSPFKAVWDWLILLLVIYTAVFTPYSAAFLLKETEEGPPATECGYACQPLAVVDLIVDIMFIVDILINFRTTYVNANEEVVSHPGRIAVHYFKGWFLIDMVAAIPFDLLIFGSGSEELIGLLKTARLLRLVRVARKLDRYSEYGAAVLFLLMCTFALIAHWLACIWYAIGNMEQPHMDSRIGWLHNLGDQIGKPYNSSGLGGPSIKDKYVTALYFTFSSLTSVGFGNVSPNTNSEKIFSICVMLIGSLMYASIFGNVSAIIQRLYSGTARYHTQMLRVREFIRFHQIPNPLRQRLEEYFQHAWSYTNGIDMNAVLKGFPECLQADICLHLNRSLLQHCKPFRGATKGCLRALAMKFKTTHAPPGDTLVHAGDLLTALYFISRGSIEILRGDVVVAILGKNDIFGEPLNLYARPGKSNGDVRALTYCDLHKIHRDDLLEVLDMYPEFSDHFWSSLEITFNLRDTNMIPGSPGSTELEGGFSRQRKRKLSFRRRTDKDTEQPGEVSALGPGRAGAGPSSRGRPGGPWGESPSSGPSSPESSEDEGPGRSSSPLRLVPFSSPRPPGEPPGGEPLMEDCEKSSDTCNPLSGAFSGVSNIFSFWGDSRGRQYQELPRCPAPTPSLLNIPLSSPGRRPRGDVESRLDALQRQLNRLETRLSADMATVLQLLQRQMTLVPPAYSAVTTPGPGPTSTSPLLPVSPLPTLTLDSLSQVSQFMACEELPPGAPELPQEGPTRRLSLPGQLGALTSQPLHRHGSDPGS
As to `O=C(CCNC(=O)c1ccc([N+](=O)[O-])cc1)Nc1ccccc1N1CCOCC1`, the “hERG current change (%, negative = inhibition) at 10uM” value is on record as -64.3%. For the compound `CCc1ccc(OCCOCCN2CCN(C)CC2)cc1.O=C(O)C(=O)O`, the “hERG current change (%, negative = inhibition) at 10uM” value was determined as 4.8%. On to `Cn1c(N)c(C(=O)COC(=O)CCC2CCCC2)c(=O)n(C)c1=O`, for which the “hERG current change (%, negative = inhibition) at 10uM” value is -43.3%. Turning to `O=C(CSc1nnc(-c2cccs2)o1)N1CCc2ccccc21`, the “hERG current change (%, negative = inhibition) at 10uM” value was -10.5%. The value for `CCc1ccc(OCC(=O)NNC(=O)c2nn(CC)c(=O)c3ccccc23)cc1` was -57.9%; that for `Cc1ccc(C(=O)COC(=O)CNC(=O)Cc2ccccc2)cc1` was -2.44%. The figure for `CCN(CC)c1ccc(C2C(C(C)=O)C(=O)CC(C)(O)C2C(C)=O)cc1` (centres unmarked) is -13.4%; for `CCOc1ccccc1Nc1nc(N)nc(CN2CCCCC2C)n1` (centres unmarked) it is -50%; for `CCOc1ccc(C(=O)NC(=S)Nc2ncccc2C)cc1[N+](=O)[O-]` it is -67.6%. Consider `COc1ccc(C(=O)N2CCN(c3ccccc3OC)CC2)cc1`, for which the “hERG current change (%, negative = inhibition) at 10uM” value turned out to be 21%.

In the case of `CCn1cc(C(=O)NCCCN2CCC(C)CC2)c(=O)c2cc(S(=O)(=O)N3CCOCC3)ccc21`, the “hERG current change (%, negative = inhibition) at 10uM” value is reported as -17.1%.

`O=C(CCc1c[nH]c2ccccc12)OCc1ccc(Br)cc1`: the “hERG current change (%, negative = inhibition) at 10uM” value is 10.2%. The figure for `Cc1ccc(N2CCN(C3=NC(=O)/C(=C\c4cn[nH]c4-c4ccccc4)S3)CC2)cc1` is 2.07%; for `COc1cccc(N2CCN(C(=O)c3ccc(CS(=O)c4ccc(Cl)cc4)o3)CC2)c1` (centres unmarked) it is -42%; for `O=C(Nc1cccc(Cl)c1N1CCOCC1)c1cccs1` it is -23.5%.

Regarding `CCCCN(C(=O)COc1ccc(C)cc1OC)c1c(N)n(CCC)c(=O)[nH]c1=O`, the “hERG current change (%, negative = inhibition) at 10uM” value is 4.7%. Turning to `CCOCCCNC(=O)c1cc2c(s1)-c1ccccc1SC2`, the “hERG current change (%, negative = inhibition) at 10uM” value is reported as -5.28%. As to `O=S(=O)(/N=C(/Nc1ccccc1)C(F)(F)F)c1ccccc1`, the “hERG current change (%, negative = inhibition) at 10uM” value turned out to be -20.7%. As for `Cn1nc(-c2ccc(N3CCOCC3)c(NS(=O)(=O)c3ccccc3)c2)c2ccccc2c1=O`, the “hERG current change (%, negative = inhibition) at 10uM” value is listed as -15.6%.

For the compound `COc1ccccc1C(=O)NNc1ncc(C)s1.Cl`, the “hERG current change (%, negative = inhibition) at 10uM” value was found to be -0.745%. Turning to `CCN(C(=O)COC(=O)c1[nH]c(C)c(C(C)=O)c1C)c1c(N)n(Cc2ccccc2)c(=O)[nH]c1=O`, the “hERG current change (%, negative = inhibition) at 10uM” value was 0.295%. For `CN(C)S(=O)(=O)c1cccc(-c2cn3ccccc3n2)c1`, the “hERG current change (%, negative = inhibition) at 10uM” value is -2.91%. Take `COc1cccc(CN(C)CC(O)COC(c2ccccc2)c2ccccc2C)c1` (centres unmarked): the “hERG current change (%, negative = inhibition) at 10uM” value was -72.1%. The figure for `FC(F)(F)c1cc(-c2ccccc2)nc2ncnn12` is 7.8%. With `COCCn1c(N)c(N(Cc2ccccc2)C(=O)c2ccc3ccccc3c2)c(=O)[nH]c1=O`, the “hERG current change (%, negative = inhibition) at 10uM” value is reported as 7.55%. As to `O=C1OC(c2ccc(Br)cc2)=N/C1=C\N1CCCCC1`, the “hERG current change (%, negative = inhibition) at 10uM” value is listed as 22%. The figure for `CC1=C(C(=O)NCCN2CCN(C)CC2)C2(CCC(C)CC2)OC1=O` (centres unmarked) is 6.17%. On to `CCN(CC)CC(O)Cn1c(-c2cccc(Cl)c2)nc2cc(C)c(C)cc21` (centres unmarked), for which the “hERG current change (%, negative = inhibition) at 10uM” value is -62.8%. Consider `COc1ccccc1/C=C1\SC(=S)N(CCC(=O)NCCc2ccc(O)cc2)C1=O`, for which the “hERG current change (%, negative = inhibition) at 10uM” value is given as 15.1%. With `Cc1cccc(C(CC(=O)N2CCCC2)c2ccccc2)c1O` (centres unmarked), the “hERG current change (%, negative = inhibition) at 10uM” value worked out at -19.4%.

With `C=C(C)COc1ccc2c(C)c(CCC(=O)NC3CC3)c(=O)oc2c1`, the “hERG current change (%, negative = inhibition) at 10uM” value is given as -2.92%.

As to `O=C(N/C(=C\c1ccccc1)C(=O)N1CCOCC1)c1ccco1`, the “hERG current change (%, negative = inhibition) at 10uM” value is given as 17.1%. Regarding `CCN(Cc1ccncc1)C(=O)c1cc(COc2c(C)cccc2C)on1`, the “hERG current change (%, negative = inhibition) at 10uM” value was -75.3%.

On to `CC(=O)c1ccc(OCC(O)CN2CCN(CC(O)COc3ccc(C(C)=O)cc3)CC2)cc1` (centres unmarked), for which the “hERG current change (%, negative = inhibition) at 10uM” value is -39.4%. Take `N=c1c2c(-c3ccccc3)c(-c3ccccc3)n(Cc3ccco3)c2ncn1Cc1ccco1`: the “hERG current change (%, negative = inhibition) at 10uM” value was -71.2%. For the compound `COc1ccc(CN(Cc2cc3ccc(C)cc3[nH]c2=O)Cc2nnnn2C2CCCC2)cc1`, the “hERG current change (%, negative = inhibition) at 10uM” value is on record as -21.4%. The figure for `CCOc1ccccc1NC(=O)CSc1ccc(-c2ccco2)nn1` is -16.6%. Turning to `CC(C)CN(C(=O)COC(=O)CCSc1ccc(F)cc1)c1c(N)n(Cc2ccccc2)c(=O)[nH]c1=O`, the “hERG current change (%, negative = inhibition) at 10uM” value was 10.1%. Turning to `COc1ccc(OC)c(/C=N\NC(=O)c2ccc(COc3ccc(C)cc3[N+](=O)[O-])o2)c1`, the “hERG current change (%, negative = inhibition) at 10uM” value stood at 16.2%. The figure for `O=c1c2ccccc2nc(SCc2nc3ccccc3s2)n1CCCO` is -4.88%; for `CN(C)C(=O)N1CCC(C(=O)NCc2ccc3c(c2)OCO3)CC1` it is 5.54%; for `O=C(O)Cc1cn(Cc2cccc(Cl)c2)c2ccccc12` it is 12.6%. Regarding `N#Cc1ccsc1NC(=O)CN1CCN(S(=O)(=O)c2cc(Cl)ccc2Cl)CC1`, the “hERG current change (%, negative = inhibition) at 10uM” value is recorded as -32%. Consider `O=C(NCCc1ccccc1)c1ccccc1Cl`, for which the “hERG current change (%, negative = inhibition) at 10uM” value is recorded as 3.33%. As for `CCN(Cc1cnn(C)c1)Cc1nc(C(c2ccccc2)c2ccccc2)no1`, the “hERG current change (%, negative = inhibition) at 10uM” value is -18.2%.

Turning to `CC(=O)Nc1ccc(NC(=O)CSc2ccc3nnc(-c4cccnc4)n3n2)cc1`, the “hERG current change (%, negative = inhibition) at 10uM” value is reported as 2.95%. Regarding `Br.CC1CC(C)CN(CC(=O)c2ccc(OC(F)F)cc2)C1` (centres unmarked), the “hERG current change (%, negative = inhibition) at 10uM” value is recorded as -91.5%. Regarding `CN(C)C(C)(C)C#CCC(c1ccccc1)c1ccccc1.Cl`, the “hERG current change (%, negative = inhibition) at 10uM” value is listed as -55.9%. The value for `Cc1cc([N+](=O)[O-])nn1CC(=O)NCc1ccccc1` was 24.2%; that for `O=C(c1cccs1)N1CCN(c2ccc([N+](=O)[O-])cc2F)CC1` was -56.8%; that for `CCn1cc(Cl)c(C(=O)Nc2nc3ccccc3n2CCN2CCCCC2)n1` was -65.5%.

Take `CSc1ccc(CN(C)CC(=O)Nc2ccc(NC(C)=O)cc2)cc1`: the “hERG current change (%, negative = inhibition) at 10uM” value came out at -25.8%. On to `COc1ccc(N(C(C)C(=O)N/N=C/c2ccc(OC)c(OC)c2)S(C)(=O)=O)cc1` (centres unmarked), for which the “hERG current change (%, negative = inhibition) at 10uM” value is 5.24%. Turning to `Cc1cccc(C2NC(c3cccc(C)c3)C(C)C(=O)C2C)c1` (centres unmarked), the “hERG current change (%, negative = inhibition) at 10uM” value is given as 8.92%. `CCOC(=O)c1sc(=S)n(C)c1NC(=O)c1cccc(Br)c1`: the “hERG current change (%, negative = inhibition) at 10uM” value stood at 5.67%.

`O=S(=O)(c1ccccc1C(F)(F)F)N1CCN(S(=O)(=O)c2ccccc2C(F)(F)F)CC1`: the “hERG current change (%, negative = inhibition) at 10uM” value is -2.32%.
